Results reported in the supplement of paper PMC4466140.

Assays:
Assay in all cases: SPOT peptide array binding signal intensity (averaged, normalized) (arbitrary units (background-subtracted, floor 0; scale differs between SH3 domains)); higher = stronger binding of the SH3 domain to the peptide
AgAbp1 = target: AgAbp1
Procedure, shortened: (§1)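 Binding signal is given in arbitrary units that differ between domains and is the normalized, background-subtracted spot intensity averaged across replicates. Each GST-SH3 fusion from one of four yeast species was made in E. coli BL21(DE3), purified on glutathione Sepharose and incubated at 10 μg/ml overnight at 4°C on cellulose-bound synthetic 15-mer peptides in which cysteines were replaced by serines. Detection used anti-GST antibody, an HRP anti-mouse secondary and luminol, followed by imaging and Genespotter quantification.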

AgBbc1 = target: AgBbc1
Procedure, shortened: as §1

AgBem1-D1 = target: AgBem1-D1
Procedure, shortened: as §1

AgBzz1-D1 = target: AgBzz1-D1
Procedure, shortened: as §1

AgBzz1-D2 = target: AgBzz1-D2
Procedure, shortened: as §1

AgCyk3 = target: AgCyk3
Procedure, shortened: as §1

AgFus1 = target: AgFus1
Procedure, shortened: as §1

AgHof1 = target: AgHof1
Procedure, shortened: as §1

AgHse1 = target: AgHse1
Procedure, shortened: as §1

AgLsb1 = target: AgLsb1
Procedure, shortened: as §1

AgLsb4 = target: AgLsb4
Procedure, shortened: as §1

AgMyo5 = target: AgMyo5
Procedure, shortened: as §1

AgNbp2 = target: AgNbp2
Procedure, shortened: as §1

AgRvs167 = target: AgRvs167
Procedure, shortened: as §1

AgSho1 = target: AgSho1
Procedure, shortened: as §1

AgSla1-D1-D2 = target: AgSla1-D1-D2
Procedure, shortened: as §1

AgSla1-D3 = target: AgSla1-D3
Procedure, shortened: as §1

CaAbp1-D1 = target: CaAbp1-D1
Procedure, shortened: as §1

CaAbp1-D2 = target: CaAbp1-D2
Procedure, shortened: as §1

CaBbc1 = target: CaBbc1
Procedure, shortened: as §1

CaBem1-D1 = target: CaBem1-D1
Procedure, shortened: as §1

CaBzz1-D1 = target: CaBzz1-D1
Procedure, shortened: as §1

CaBzz1-D2 = target: CaBzz1-D2
Procedure, shortened: as §1

CaCyk3 = target: CaCyk3
Procedure, shortened: as §1

CaFus1 = target: CaFus1
Procedure, shortened: as §1

CaHof1 = target: CaHof1
Procedure, shortened: as §1

CaHse1 = target: CaHse1
Procedure, shortened: as §1

CaLsb1 = target: CaLsb1
Procedure, shortened: as §1

CaLsb4 = target: CaLsb4
Procedure, shortened: as §1

CaMyo5 = target: CaMyo5
Procedure, shortened: as §1

CaNbp2 = target: CaNbp2
Procedure, shortened: as §1

CaRvs167 = target: CaRvs167
Procedure, shortened: as §1

CaRvs167-3 = target: CaRvs167-3
Procedure, shortened: as §1

CaSho1 = target: CaSho1
Procedure, shortened: as §1

CaSla1-D1-D2 = target: CaSla1-D1-D2
Procedure, shortened: as §1

CaSla1-D3 = target: CaSla1-D3
Procedure, shortened: as §1

ScAbp1 = target: ScAbp1
Procedure, shortened: as §1

ScBbc1 = target: ScBbc1
Procedure, shortened: as §1

ScBem1-D1 = target: ScBem1-D1
Procedure, shortened: as §1

ScBzz1-D1 = target: ScBzz1-D1
Procedure, shortened: as §1

ScBzz1-D2 = target: ScBzz1-D2
Procedure, shortened: as §1

ScCyk3 = target: ScCyk3
Procedure, shortened: as §1

ScFus1 = target: ScFus1
Procedure, shortened: as §1

ScHof1 = target: ScHof1
Procedure, shortened: as §1

ScHse1 = target: ScHse1
Procedure, shortened: as §1

ScLsb1 = target: ScLsb1
Procedure, shortened: as §1

ScLsb2 = target: ScLsb2
Procedure, shortened: as §1

ScLsb3 = target: ScLsb3
Procedure, shortened: as §1

ScLsb4 = target: ScLsb4
Procedure, shortened: as §1

ScMyo3 = target: ScMyo3
Procedure, shortened: as §1

ScMyo5 = target: ScMyo5
Procedure, shortened: as §1

ScNbp2 = target: ScNbp2
Procedure, shortened: as §1

ScPex13 = target: ScPex13
Procedure, shortened: as §1

ScRvs167 = target: ScRvs167
Procedure, shortened: as §1

ScSho1 = target: ScSho1
Procedure, shortened: as §1

ScSla1-D1-D2 = target: ScSla1-D1-D2
Procedure, shortened: as §1

ScSla1-D3 = target: ScSla1-D3
Procedure, shortened: as §1

SpAbp1-D1 = target: SpAbp1-D1
Procedure, shortened: as §1

SpBbc1 = target: SpBbc1
Procedure, shortened: as §1

SpBzz1-D1 = target: SpBzz1-D1
Procedure, shortened: as §1

SpBzz1-D2 = target: SpBzz1-D2
Procedure, shortened: as §1

SpCyk3 = target: SpCyk3
Procedure, shortened: as §1

SpHof1 = target: SpHof1
Procedure, shortened: as §1

SpHof1-2 = target: SpHof1-2
Procedure, shortened: as §1

SpHof1-3 = target: SpHof1-3
Procedure, shortened: as §1

SpHse1 = target: SpHse1
Procedure, shortened: as §1

SpLsb1 = target: SpLsb1
Procedure, shortened: as §1

SpLsb4 = target: SpLsb4
Procedure, shortened: as §1

SpMyo1 = target: SpMyo1
Procedure, shortened: as §1

SpNbp2 = target: SpNbp2
Procedure, shortened: as §1

SpPex13 = target: SpPex13
Procedure, shortened: as §1

SpRvs167 = target: SpRvs167
Procedure, shortened: as §1

SpSla1-D1-D2 = target: SpSla1-D1-D2
Procedure, shortened: as §1

SpSla1-D3 = target: SpSla1-D3
Procedure, shortened: as §1

RRSKSLPTTPGIRSG
SPOT peptide array binding signal intensity (AgAbp1): 744
SPOT peptide array binding signal intensity (AgBbc1): 104
SPOT peptide array binding signal intensity (AgBem1-D1): 348
SPOT peptide array binding signal intensity (AgBzz1-D1): 45
SPOT peptide array binding signal intensity (AgBzz1-D2): 43
SPOT peptide array binding signal intensity (AgCyk3): 4
SPOT peptide array binding signal intensity (AgFus1): 120
SPOT peptide array binding signal intensity (AgHof1): 158
SPOT peptide array binding signal intensity (AgHse1): 816
SPOT peptide array binding signal intensity (AgLsb1): 50.8
SPOT peptide array binding signal intensity (AgLsb4): 128
SPOT peptide array binding signal intensity (AgMyo5): ≤ 0
SPOT peptide array binding signal intensity (AgNbp2): 213
SPOT peptide array binding signal intensity (AgRvs167): 2.33
SPOT peptide array binding signal intensity (AgSho1): 4520
SPOT peptide array binding signal intensity (AgSla1-D1-D2): 469
SPOT peptide array binding signal intensity (AgSla1-D3): 1.75
SPOT peptide array binding signal intensity (CaAbp1-D1): 1220
SPOT peptide array binding signal intensity (CaAbp1-D2): 1180
SPOT peptide array binding signal intensity (CaBbc1): 216
SPOT peptide array binding signal intensity (CaBem1-D1): 54
SPOT peptide array binding signal intensity (CaBzz1-D1): 292
SPOT peptide array binding signal intensity (CaBzz1-D2): 115
SPOT peptide array binding signal intensity (CaCyk3): 17
SPOT peptide array binding signal intensity (CaFus1): 450
SPOT peptide array binding signal intensity (CaHof1): ≤ 0
SPOT peptide array binding signal intensity (CaHse1): 31.5
SPOT peptide array binding signal intensity (CaLsb1): 3.5
SPOT peptide array binding signal intensity (CaLsb4): 276
SPOT peptide array binding signal intensity (CaMyo5): 7.5
SPOT peptide array binding signal intensity (CaNbp2): 430
SPOT peptide array binding signal intensity (CaRvs167): 15.2
SPOT peptide array binding signal intensity (CaRvs167-3): 55.5
SPOT peptide array binding signal intensity (CaSho1): 1030
SPOT peptide array binding signal intensity (CaSla1-D1-D2): 2240
SPOT peptide array binding signal intensity (CaSla1-D3): ≤ 0
SPOT peptide array binding signal intensity (ScAbp1): 261
SPOT peptide array binding signal intensity (ScBbc1): 19.2
SPOT peptide array binding signal intensity (ScBem1-D1): 54
SPOT peptide array binding signal intensity (ScBzz1-D1): 25
SPOT peptide array binding signal intensity (ScBzz1-D2): 27
SPOT peptide array binding signal intensity (ScCyk3): 96
SPOT peptide array binding signal intensity (ScFus1): 163
SPOT peptide array binding signal intensity (ScHof1): 1.25
SPOT peptide array binding signal intensity (ScHse1): 1360
SPOT peptide array binding signal intensity (ScLsb1): 77
SPOT peptide array binding signal intensity (ScLsb2): 6
SPOT peptide array binding signal intensity (ScLsb3): 444
SPOT peptide array binding signal intensity (ScLsb4): 21
SPOT peptide array binding signal intensity (ScMyo3): 6.5
SPOT peptide array binding signal intensity (ScMyo5): ≤ 0
SPOT peptide array binding signal intensity (ScNbp2): 203
SPOT peptide array binding signal intensity (ScPex13): 23.2
SPOT peptide array binding signal intensity (ScRvs167): 18.7
SPOT peptide array binding signal intensity (ScSho1): 5840
SPOT peptide array binding signal intensity (ScSla1-D1-D2): 4460
SPOT peptide array binding signal intensity (ScSla1-D3): 70.5
SPOT peptide array binding signal intensity (SpAbp1-D1): 2040
SPOT peptide array binding signal intensity (SpBbc1): 6.5
SPOT peptide array binding signal intensity (SpBzz1-D1): 226
SPOT peptide array binding signal intensity (SpBzz1-D2): 0.5
SPOT peptide array binding signal intensity (SpCyk3): 5
SPOT peptide array binding signal intensity (SpHof1): 2630
SPOT peptide array binding signal intensity (SpHof1-2): 3020
SPOT peptide array binding signal intensity (SpHof1-3): 1440
SPOT peptide array binding signal intensity (SpHse1): 356
SPOT peptide array binding signal intensity (SpLsb1): 0.5
SPOT peptide array binding signal intensity (SpLsb4): 574
SPOT peptide array binding signal intensity (SpMyo1): 15.2
SPOT peptide array binding signal intensity (SpNbp2): 506
SPOT peptide array binding signal intensity (SpPex13): 8.5
SPOT peptide array binding signal intensity (SpRvs167): 72.5
SPOT peptide array binding signal intensity (SpSla1-D1-D2): 1620
SPOT peptide array binding signal intensity (SpSla1-D3): 15
